Test [1] can be described thus: NCI Yeast Anticancer Drug Screen. Data for the rad50 strain (AID 155).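 Also: 0% = growth of vehicle-only cultures of the same strain.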 As to conditions: S. cerevisiae rad50 strain growth inhibition, hits give high values. An outline of the steps: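 DNA repair mutant yeast, compound exposure, growth read-out; inhibition is taken relative to vehicle.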
A short description of test [2]: NCI Yeast Anticancer Drug Screen. Data for the mec2-1 strain (AID 157). As to conditions: S. cerevisiae mec2-1 strain, hits give high values. An outline of the steps: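 Yeast mec2-1 mutant treated with compound. Readout: growth inhibition vs vehicle controls.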
Test [3] is described as follows: NCI Yeast Anticancer Drug Screen. Data for the sgs1 mgt1 strain (AID 161).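 Also: 0% = growth of cultures given vehicle only.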 The note with it: S. cerevisiae sgs1 mgt1 strain, hits give high values. Summed up:
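Read-out: growth inhibition vs vehicle controls. Cells: mutant yeast strain deficient in DNA damage repair.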

Test [4] can be described thus: NCI Yeast Anticancer Drug Screen. Data for the cln2 rad14 strain (AID 165).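 Also: 0% = growth equal to vehicle treated cultures.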 The note with it: S. cerevisiae cln2 rad14 strain, hits give high values. An outline of the steps:
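cln2 rad14 yeast strain; compound exposure; growth inhibition read vs vehicle controls.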

A short description of test [5]: NCI Yeast Anticancer Drug Screen. Data for the bub3 strain (AID 167). As to conditions: S. cerevisiae bub3 mutant strain, hits give high values. Summed up: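 In this screen, a yeast mutant lacking normal mitotic checkpoint function is challenged with compound. Relative growth versus vehicle gives the inhibition value.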
Test [6] can be described thus: NCI Yeast Anticancer Drug Screen. Data for the mlh1 rad18 strain (AID 175). The note with it: S. cerevisiae mlh1 rad18 strain growth inhibition, hits give high values. Summed up: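 Yeast w/ defined DNA-repair lesions; compound exposure; growth vs vehicle controls → % inhibition.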
Where [7] appears, read: at 5.0 µM (retest, dose inferred, filed as 0.5).
Where [8] appears, read: at 50.0 µM (retest, dose inferred, filed as 5.0).

This is part of a sample that, as a whole, favours compounds with a hit. Of some 79,000 tested, about 15% had one in any assay. Unmarked numbers belong to inactive results. Active and inactive are the calls of the source. Rule as the data show it: active = growth inhibition above about 70%; inactive = the rest.

For `OC1C2COc3nc4ccccc4n3C(O2)C1O` (configuration not stated), the growth inhibition in test [1] (setting [7]) is -153%; in test [1] (setting [8]) it was -165%; in test [1] (at 50.0 µM), -7.3%; in test [2] (setting [7]) it was -54%; in test [2] (setting [8]), -57%; in test [2] (at 50.0 µM) it was 5.4%. Further, the growth inhibition was -58% in test [3] (setting [7]); -70% in test [3] (setting [8]); -10.4% in test [3] (at 50.0 µM); -60% in test [4] (setting [7]); -56% in test [4] (setting [8]); 33.6% in test [4] (at 50.0 µM). The growth inhibition in test [5] (setting [7]) was -69%; in test [5] (setting [8]) it was -84%; in test [5] (at 50.0 µM), -14.9%; in test [6] (setting [7]) it was -117%; in test [6] (setting [8]), -118%; in test [6] (at 50.0 µM) it was -7.05%.
With `CC(/C=C/c1cccs1)=N\C(=S)NC(N)=S`, the growth inhibition was -1% in test [1] (setting [7]); 0% in test [1] (setting [8]); 3.7% in test [1] (at 50.0 µM); 10% in test [2] (setting [7]); 32% in test [2] (setting [8]); 28.4% in test [2] (at 50.0 µM). Moreover, the growth inhibition in test [3] (setting [7]) was 1%; in test [3] (setting [8]), 12%; in test [3] (at 50.0 µM), 26.7%; in test [4] (setting [7]), -1%; in test [4] (setting [8]), -4%; in test [4] (at 50.0 µM), 2.05%. Besides, the growth inhibition in test [5] (setting [7]) is 1%; in test [5] (setting [8]), 52%; in test [5] (at 50.0 µM), 77.8% (active); in test [6] (setting [7]), -5%; in test [6] (setting [8]) it was 12%; in test [6] (at 50.0 µM) it was 25.9%.
For the compound `Cn1cc(C2=CC(=O)C=CC2=O)c2ccccc21`, the growth inhibition in test [1] (setting [7]) is 0%; in test [1] (setting [8]), 97% (active); in test [1] (at 50.0 µM), 98.1% (active); in test [2] (setting [7]), 8%; in test [2] (setting [8]), 99% (active); in test [2] (at 50.0 µM) it was 98.6% (active). In addition, the growth inhibition in test [3] (setting [7]) was 4%; in test [3] (setting [8]), 98% (active); in test [3] (at 50.0 µM), 98.8% (active); in test [4] (setting [7]) it was -2%; in test [4] (setting [8]), 98% (active); in test [4] (at 50.0 µM) it was 98.2% (active). The growth inhibition in test [5] (setting [7]) is -4%; in test [5] (setting [8]) it was 97% (active); in test [5] (at 50.0 µM) it was 98.2% (active); in test [6] (setting [7]), 2%; in test [6] (setting [8]) it was 98% (active); in test [6] (at 50.0 µM), 98.5% (active).
With `CC#Cc1cc2c(cc1O)CC[C@@H]1[C@@H]2CC[C@]2(C)[C@@H](O)CC[C@@H]12`, the growth inhibition in test [1] (setting [7]) was 39%; in test [1] (setting [8]), 99% (active); in test [1] (at 50.0 µM), 84.7% (active); in test [2] (setting [7]), 22%; in test [2] (setting [8]), 100% (active); in test [2] (at 50.0 µM), 90.3% (active). Further, the growth inhibition is 24% in test [3] (setting [7]); 99% (active) in test [3] (setting [8]); 88.5% (active) in test [3] (at 50.0 µM); 20% in test [4] (setting [7]); 99% (active) in test [4] (setting [8]); 72.4% (active) in test [4] (at 50.0 µM). The growth inhibition in test [5] (setting [7]) is 26%; in test [5] (setting [8]) it was 99% (active); in test [5] (at 50.0 µM) it was 87.7% (active); in test [6] (setting [7]), 29%; in test [6] (setting [8]), 99% (active); in test [6] (at 50.0 µM) it was 93.3% (active).
Regarding `O=S(=O)(O)c1cc(N=Nc2ccc(O)c(O)c2)ccc1/C=C/c1ccc(N=Nc2ccc(O)c(O)c2)cc1S(=O)(=O)O`, the growth inhibition in test [1] (setting [7]) was 29%; in test [1] (setting [8]), 83% (active); in test [1] (at 50.0 µM), 57%; in test [2] (setting [7]) it was 30%; in test [2] (setting [8]), 89% (active); in test [2] (at 50.0 µM) it was 67.6%. For the same compound, the growth inhibition was 23% in test [3] (setting [7]); 89% (active) in test [3] (setting [8]); 68.5% in test [3] (at 50.0 µM); 31% in test [4] (setting [7]); 31% in test [4] (setting [8]); 18.8% in test [4] (at 50.0 µM). Also, the growth inhibition was 34% in test [5] (setting [7]); 86% (active) in test [5] (setting [8]); 76.3% (active) in test [5] (at 50.0 µM); 33% in test [6] (setting [7]); 83% (active) in test [6] (setting [8]); 75.4% (active) in test [6] (at 50.0 µM).
For the compound `CCCCCCCCOc1ccc(/C=C/C(C)=N/NC(N)=NC)cc1OC`, the growth inhibition was 98% (active) in test [1] (setting [7]); 98% (active) in test [1] (setting [8]); 98.7% (active) in test [1] (at 50.0 µM); 98% (active) in test [2] (setting [7]); 99% (active) in test [2] (setting [8]); 99% (active) in test [2] (at 50.0 µM). Also, the growth inhibition in test [3] (setting [7]) is 82% (active); in test [3] (setting [8]), 99% (active); in test [3] (at 50.0 µM), 38.7%; in test [4] (setting [7]), 72% (active); in test [4] (setting [8]), 93% (active); in test [4] (at 50.0 µM) it was 98.3% (active). In addition, the growth inhibition in test [5] (setting [7]) is 97% (active); in test [5] (setting [8]), 99% (active); in test [5] (at 50.0 µM), 99% (active); in test [6] (setting [7]), 99% (active); in test [6] (setting [8]), 98% (active); in test [6] (at 50.0 µM), 98.5% (active).
For the compound `C=C(Cl)C(=NC(C)(C)C)Nc1ccccc1C`, the growth inhibition in test [1] (setting [7]) was 27%; in test [1] (setting [8]), 53%; in test [1] (at 50.0 µM) it was 69.3%; in test [2] (setting [7]) it was 20%; in test [2] (setting [8]), 56%; in test [2] (at 50.0 µM), 74.9% (active). In addition, the growth inhibition in test [3] (setting [7]) was 25%; in test [3] (setting [8]), 61%; in test [3] (at 50.0 µM) it was 81.4% (active); in test [4] (setting [7]), 29%; in test [4] (setting [8]) it was 37%; in test [4] (at 50.0 µM), 66%. Further, the growth inhibition is 22% in test [5] (setting [7]); 60% in test [5] (setting [8]); 83.8% (active) in test [5] (at 50.0 µM); 30% in test [6] (setting [7]); 80% (active) in test [6] (setting [8]); 40.1% in test [6] (at 50.0 µM).
Regarding `O=C1Nc2ccccc2/C1=C\c1ccccn1`, the growth inhibition was 41% in test [1] (setting [7]); 76% (active) in test [1] (setting [8]); 68.7% in test [1] (at 50.0 µM); 22% in test [2] (setting [7]); 60% in test [2] (setting [8]); 30.9% in test [2] (at 50.0 µM). The growth inhibition in test [3] (setting [7]) is 34%; in test [3] (setting [8]) it was 76% (active); in test [3] (at 50.0 µM) it was 48.7%; in test [4] (setting [7]), 32%; in test [4] (setting [8]) it was 38%; in test [4] (at 50.0 µM), 9%. For the same compound, the growth inhibition in test [5] (setting [7]) is 26%; in test [5] (setting [8]), 68%; in test [5] (at 50.0 µM), 56%; in test [6] (setting [7]) it was 49%; in test [6] (setting [8]), 86% (active); in test [6] (at 50.0 µM) it was 51%.
With `O=C(CC1(O)C(=O)Nc2c(Cl)ccc(Cl)c21)c1ccc(Cl)cc1Cl` (configuration not stated), the growth inhibition is 25% in test [1] (setting [7]); 25% in test [1] (setting [8]); 91.6% (active) in test [1] (at 50.0 µM); 13% in test [2] (setting [7]); 13% in test [2] (setting [8]); 90.7% (active) in test [2] (at 50.0 µM). For the same compound, the growth inhibition was 18% in test [3] (setting [7]); 18% in test [3] (setting [8]); 90.8% (active) in test [3] (at 50.0 µM); -6% in test [4] (setting [7]); -6% in test [4] (setting [8]); 91.3% (active) in test [4] (at 50.0 µM). Besides, the growth inhibition in test [5] (setting [7]) was -2%; in test [5] (setting [8]), -2%; in test [5] (at 50.0 µM), 93.7% (active); in test [6] (setting [7]) it was 19%; in test [6] (setting [8]) it was 19%; in test [6] (at 50.0 µM) it was 92.2% (active).

The record behind these values is PubChem BioAssay (NCI).
